From PubChem BioAssay (NCI) come the findings set out here.

About 83,000 compounds went through this panel and 20% of them were active in at least one assay; those are over-represented in the sample as a whole.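 Testing used 96-well plates and a 48-hour single-concentration exposure. Example: -40 means 40% of the starting cells died.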 Values without a mark were called inactive. Active and inactive are the calls of the source. How the source made its calls: active means growth percent below 10; inactive means the rest.

The test deals with HL-60(TB) leukemia. In words: NCI-60 one-dose screen, 48 h (100 = growth as untreated, 0 = no growth, -100 = all killed). Particulars: 10 µM unless noted.
Consider `COC(=O)c1c(C)nc(Nc2nc3ccccc3s2)nc1-c1ccc(Cl)cc1Cl`, for which the growth was 96.3%. Then `COc1ccc2nc3cc(Cl)ccc3c(Nc3ccc(N(C)C)cc3)c2c1`, with 90%.

Take `Cc1ccc(Nc2nc(-c3ccc(F)cc3)c(C#N)c(=O)n2C)cc1`: the growth was 90.1%. As to `COc1cc(C(=O)/C=C/c2c(C(F)(F)F)nc3sccn23)cc(OC)c1OC`, the growth was -20% (active). Then `Cc1ccc2c(C)c3c(ccc4ccccc43)c[n+]2c1`, with 94.4%. For `CCC(=O)Oc1ccc(OC)cc1`, the growth was 82.6%. The figure for `C=C(NC(=O)[C@H](C(C)C)N(C)c1cccc2[nH]ccc12)C(=O)OC` is 109%; for `COC(=O)Nc1ccc(-c2nc(-c3cccc(OC)c3)c(-c3ccnc(Br)c3)[nH]2)cc1` it is 44.2%. In the case of `CC(=O)N[C@H](C(=O)N[C@@H](CCCNC(=N)N)C(=O)N[C@@H](CCCCN)C(=O)N[C@@H](CCCNC(=N)N)C(=O)NC(C(=O)N[C@@H](CC(C)C)C(=O)N[C@@H](CCCNC(=N)N)C(=O)N[C@@]1(C)CCC/C=C\CCC[C@@](C)(C(=O)N[C@@H](CCCNC(=N)N)C(=O)N[C@@H](CCC(=O)O)C(=O)N[C@@H](CC(C)C)C(=O)N[C@H](C(=O)N[C@@H](CCC(=O)O)C(N)=O)C(C)C)NC(=O)[C@H](CCC(N)=O)NC(=O)[C@H](CC(C)C)NC(=O)[C@H](CC(C)C)NC1=O)[C@@H](C)O)C(C)C` (stereo partly specified), the growth was -41% (active). Then `COC(=O)c1ccc2[nH]c(O)c(C(=Nc3ccc(N(C)C(=O)CN4CCN(C)CC4)cc3)c3ccccc3)c2c1`, with -14.4% (active); and `O=C(NCc1cn(Cc2cccc(Oc3ccccc3)c2)nn1)c1cccnc1NCc1ccc(Cl)cc1`, with 3.88% (active); and `CC(=O)Oc1ccc(Br)cc1C(=O)O`, with 101%. The figure for `CCOc1ccc(C(C)=O)cc1NC(=O)c1cccc(-c2nnn(CC)n2)c1` is 7.31% (active); for `CCn1c(SCC(=O)N/N=C(\C)c2ccc(Cl)cc2)nc2c1c(=O)n(C)c(=O)n2C` it is 101%; for `O=C(NCN1C(=O)c2cccc3cccc(c23)C1=O)N1CCC(Cc2ccccc2)CC1` it is 96.1%. The figure for `O=C(COc1ccc(/C=C2\Cc3ccc(Cl)cc3C2=O)cc1)Nc1nccs1` is 67.3%; for `COCCOc1ccc(-c2nc3ccc(-c4nc5ccc(N6CCN(C)CC6)cc5[nH]4)cc3[nH]2)cc1` it is 3.73% (active).

As to `O=S(=O)(Nc1ccc(Cl)c(Cl)c1)c1ccc(-c2cnc(C3CC3)o2)cc1`, the growth is 18.6%. The figure for `CCC1CN2C(=N1)c1ccccc1-c1cc(Cl)ccc12` (stereo unspecified) is 2.51% (active). As to `O=C1Nc2ccccc2/C1=C/c1cccn1CCCCCCn1c2ccccc2c(=O)c2ccccc21`, the growth was 54.5%.

As to `C=C1C(=O)O[C@H]2[C@H]1CC/C(CNC(=O)/C=C/c1cccc(OC)c1)=C\CC[C@@]1(C)O[C@@H]21`, the growth is -35.4% (active). `O=C1CC23OC(C(O)c4ccccc4N12)C1C(c2ccccc2)=NOC13` (stereo unspecified): the growth is 8.01% (active). Then `O=C(N/N=C\c1ccc(Cl)cc1Cl)c1ccncc1`, with 87.6%; and `CCOC(=O)C(C(=O)OCC)C1CCCCC1`, with 105%; and `COc1ccc(C2C=C(c3ccc(Cl)cc3)N=C3SC=CN32)c(Br)c1` (stereo unspecified), with 92.9%. Then `S=C(Nc1ccc(Cl)cc1)Nc1ccc(Cl)cc1` (tested in a mixture with another compound), with 8.57% (active); and `CN(C)C(=S)NN=C(c1ccccn1)c1ccccn1`, with -27.5% (active); and `COc1nc2ccc(C)cc2cc1/C=[N+](\[O-])c1ccccc1`, with 80.3%. The figure for `O=C(N/N=C/c1ccc(Cl)cc1)c1ccc(NC(=O)c2ccccn2)cc1` is 103%; for `CC(C)=CCCC(C)c1ccc(C)c2c1OCN(CCCCCO)C2` (stereo unspecified) it is 51.7%; for `CCOC(=O)C1=C(C)NC(C)=C(C(=O)OCC)C1(C)C` it is 69.3%. As to `CCCCCCCCCCCCCCCCCCOP(=O)(O)O`, the growth was 102%. The figure for `CCOC(=O)c1nn(C2CCCCO2)c2ccc(NC(=O)CN3CCCC3)cc12` (stereo unspecified) is 97.4%; for `Nc1nc(-c2cc3c(cc2Cl)NC(=O)/C3=C/c2ccccc2)cs1` it is 47%. The figure for `O=COCCCc1ccccc1` is 106%.

As to `COC(=O)[C@H](Cc1cn(C)cn1)NC(=O)[C@@H](NC(=O)Nc1cc(C(F)(F)F)cc(C(F)(F)F)c1)C(C)C`, the growth is -73.5% [100 µM] (active).
